From PubChem BioAssay
ALR H2O2 inh: inhibitors of human ALR sulfhydryl oxidase, primary screen, biochemical, H2O2 detection, HRP-luminol luminescence, single point | actives 3.8% (n = 290,000) | inhibition, % (test concentration not listed) | purified ALR, DTT oxidation;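 active = mean replicate inhibition above about 79%, with every replicate also reaching it, limit read from the data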
Target sequence (P55789 whole entry, looked up): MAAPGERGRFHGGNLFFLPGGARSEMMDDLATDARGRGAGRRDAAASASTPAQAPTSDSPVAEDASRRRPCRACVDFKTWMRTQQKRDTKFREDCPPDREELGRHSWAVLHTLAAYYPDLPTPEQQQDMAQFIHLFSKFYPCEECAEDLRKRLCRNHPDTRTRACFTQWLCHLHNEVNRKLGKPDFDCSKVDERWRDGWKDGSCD
SUMO Mot1 rescue: yeast Mot1-301 growth rescue at high temperature, primary screen, SUMOylation pathway inhibitor project, S. cerevisiae, ATP luminescence, 38.5C; actives 1% (n = 320,000); AID 2716, 2010; S. cerevisiae Mot1-301 growth rescue; percent above DMSO median, 100 means doubled; growth rescue, % at 18.8 µM;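 active = every valid replicate shows activation above 250% relative to neutral control wells; inactive = the rest, any valid replicate at or below 250%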
AI-2 QS mod: Vibrio harveyi AI-2 quorum sensing modulators, primary screen, JMH597 strain, luminescence/OD600 ratio; actives 0.4% (n = 300,000); activity change, % at 7.5 µM; AID 2094, 2009; Vibrio harveyi JMH597 AI-2 luminescence/OD600 ratio, 9 h; stronger effect = lower value; strain lacks LuxN and CqsS sensors; 0 = neutral-control median; in the data active = activity change below about -75%, passing the limit was not always enough;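 note: luminescence divided by OD600 gain over 9 h not by final OD600 alone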
HIF activator: HIF pathway transcriptional activators, primary screen, cell-based, U2OS HRE-luciferase, luminescence; activation, % at 7.5 µM (by protocol); U2OS HRE-luciferase reporter; normalized: DMSO 0%, desferrioxamine 100%; actives 0.32% (n = 300,000);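 active = mean activation of at least 10% of the iron chelator positive control signal, with at least half of replicates also reaching 10%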
JMH597 growth: Vibrio harveyi growth inhibition, confirmation, counter-screen for AI-2 quorum sensing project, JMH597 strain, OD600 absorbance | shares compounds with AI-2 QS mod | 9 h; lacks LuxN and CqsS sensors | growth inhibition, % at 7.5 µM | actives 1% (n = 750);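 active = every replicate shows growth inhibition above 50%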
BB721 lum counter: luminescence inhibition in constitutive-on V. harveyi, confirmation, counter-screen for LuxS inhibitor project, strain BB721, luminescence readout. shares compounds with AI-2 QS mod. Vibrio harveyi BB721 luminescence, 9 h. inhibition, % at 7.5 µM. actives 95% (n = 750);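 active = inhibition above about 80% in every replicate, not just on average, limit read from the data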
BB721 growth: growth inhibition of V. harveyi BB721, confirmation, cytotoxicity control for AI-2 quorum sensing inhibitors, strain BB721, absorbance OD600; actives 3% (n = 750); growth inhibition, % at 7.5 µM; AID 2728, 2010; shares compounds with AI-2 QS mod; Vibrio harveyi BB721 growth, 9 h;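 active = every replicate shows growth inhibition above 50%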
AI-2 QS JMH597: Vibrio harveyi AI-2 signaling luminescence modulation – JMH597 strain, confirmation. inhibition, % at 7.5 µM. actives 97% (n = 750). shares compounds with AI-2 QS mod. Vibrio harveyi JMH597 AI-2 quorum sensing luminescence, 9 h; luxN and CqsS knockout, AI-2 only. AID 2736, 2010;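 active = every replicate shows more than 75% inhibition of signal versus neutral control wells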
Mot1 SUMO dose: growth restoration of Mot1-301 yeast on galactose, dose response, SUMO pathway inhibitor project, whole organism, S. cerevisiae, ATP luminescence, cherry-picked samples; shares compounds with SUMO Mot1 rescue; 2,300 tested, under 10 active; S. cerevisiae Mot1-301 galactose growth, 24 h; -100 = growth of slx-deleted rescue strain; growth activity, percent, % at 42 µM;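 active = Signal drops as the depositor expects, and the fitted half-maximal dose is no more than ten times the top valid tested dose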;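 note: more negative values mean stronger growth rescue toward the control strain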
Numbers stand for hits; 0 = inactive; - = no result shown. Only some compounds are listed: those with a hit (about 4.8% of all), similar ones and a draw of the others.

SMILES	ALR H2O2 inh	SUMO Mot1 rescue	AI-2 QS mod	HIF activator	Mot1 SUMO dose	others
Cn1cc(C(=O)Cc2ccccc2)c2ccccc21	0	671	0	0	0
O=C(c1ccc(-c2ccccc2)cc1)C1CCCN(Cc2ccn[nH]2)C1 (stereo not given)	0	0	-84	0	-	JMH597 growth=0;BB721 lum counter=84;BB721 growth=0;AI-2 QS JMH597=91
Cc1cccc(N/N=C/c2c(O)[nH]c(=S)[nH]c2=O)c1	100	376	0	0	0
Cc1ccsc1C(=O)C1CCCN(Cc2ccn[nH]2)C1 (stereo not given)	0	0	0	0	-
C=C1C2C[C@@]3([C@@H]1O)[C@@H](C[C@@H]2O)[C@@]12C4[C@@H]3C[C@@H]1[C@@](C)(CC[C@@H]2O)CN4CC	0	405	-	-	0
COC(=O)c1cn(C(=O)c2cccc3ccccc23)c2ccccc12	0	490	0	0	0
O=C(c1cc2cc(Cl)ccc2[nH]1)N1CCC2(CC1)OCCO2	0	0	-84	0	-	JMH597 growth=0;BB721 lum counter=96;BB721 growth=0;AI-2 QS JMH597=98
Cc1cc(O)c2c(c1)OC(C)(C)C1=C2CC(C)CC1 (stereo not given)	-	0	0	0	-
CCOP(=O)(OCC)C(NC(=O)c1cccc([N+](=O)[O-])c1)C(Cl)(Cl)Cl (stereo not given)	0	710	0	0	0
C[C@H](NC(=O)N1C[C@H]2C[C@@H](C1)c1cccc(=O)n1C2)C(=O)Nc1ccc(F)c(F)c1	0	0	0	0	-
C[n+]1c(-c2ccccc2)cc(CCCCc2cc(-c3ccccc3)[n+](C)c(-c3ccccc3)c2)cc1-c1ccccc1	0	368	0	-	0
Cc1cccc(-n2c(O)c(/C=N/Nc3nc4c(c(=O)n(C)c(=O)n4C)n3C)c(=O)[nH]c2=S)c1	-	0	0	0	-
CCOP(=O)(OCC)C(NC(=O)c1ccccc1C)C(Cl)(Cl)Cl (stereo not given)	0	0	0	0	-
COC(=O)c1ccccc1-n1c(C)nc2ccccc2c1=O	0	0	-	-	-
O=C(COC(=O)Cc1ccccc1)Nc1ccc(SC(F)F)cc1	0	0	-91	0	-	JMH597 growth=0;BB721 lum counter=94;BB721 growth=0;AI-2 QS JMH597=99
CC1(C)C(C(=O)N2CCN(c3ccc(Cl)cc3)CC2)C1(C)C	0	0	0	0	-
Nc1ccccc1C(=O)OCC(=O)c1ccc2c(c1)OCCO2	0	0	0	0	-
COC(=O)C1=C(c2ccc(OC)c(OC)c2)C[C@@H]2CC[C@H]1N2C(=O)N1CCCCC1	0	0	-	-	-
CCCCCn1c(=O)c(C(=O)NC(C)c2ccccc2)c(O)c2ccccc21 (stereo not given)	0	0	0	0	-
CCOP(=O)(OCC)C(NC(=O)c1cccc(C)c1)C(Cl)(Cl)Cl (stereo not given)	0	971	0	0	0
O=C(COC(=O)c1cccc(O)c1)Nc1ccc(Cl)cc1C(=O)c1ccccc1	0	0	0	0	-
COc1ccc(-c2cc(-c3ccccc3)[n+](C)c(-c3ccccc3)c2)cc1	0	0	0	0	-
CNCC(O)c1cc(OCc2ccccc2)c(OCc2ccccc2)cc1F (stereo not given)	0	0	0	0	-
COC(=O)C1CN(C#N)N(c2ccc(Cl)cc2)C12c1ccccc1-c1ccccc12 (stereo not given)	0	792	0	0	0
